Only some compounds are listed: those with a hit (about 7.6% of all), similar ones and a draw of the others.
Cy5 interf NS3h: counter-screen for HCV NS3 helicase inhibitors: fluorescence interference; Cy5-dT15 DNA with NS3h; actives lie on both sides; signal over control mean, under 1 quenches; fluorescence interference ratio at 100 µM; 6% of 16,000 active; AID 720488;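 active = compound fluorescence over control fluorescence at most 0.8, a quencher, or at least a set upper limit, an enhancer; inactive = ratio between 0.8 and the set upper limit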
HCV NS3h FP: hepatitis C NS3 helicase inhibition, primary screen. inhibition, % at 100 µM. NS3h Cy5-dT15 DNA binding, fluorescence polarization. 1.6% of 16,000 active;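 active = inhibition above the average over every tested compound plus 3 SD, cut at about 40% in these data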
Hits are given with their value; . = inactive.

SMILES	Cy5 interf NS3h	HCV NS3h FP
CC(=O)CC(C)(C)Nc1ccccc1	0.745	.
Cc1cccc(NC(=O)/C=C/c2cccc([N+](=O)[O-])c2)n1	.	.
CC(C)OC(=O)COc1ccc2c(c1)oc(=O)c1ccccc12	.	.
O=C(NC(NC(=S)Nc1ccccc1[N+](=O)[O-])C(Cl)(Cl)Cl)c1ccco1 (stereo not drawn)	0.7	.
O=C(CCCC(=O)OCC(F)(F)C(F)F)Nc1ccc(F)cc1F	.	.
O=C(Nc1ccc(S(=O)(=O)N2CCCCC2)cc1)c1ccc(F)cc1	.	.
Cc1ccc(S(=O)(=O)N=C2C=CC(=O)C(Br)=C2)cc1	.	.
CC(/C=C1\SC(=S)N(c2cccc(Br)c2)C1=O)=C\c1ccccc1	.	.
CCOC(=O)C1=C(C)N=c2s/c(=C\c3cccs3)c(=O)n2C1c1ccc(SC)cc1 (stereo not drawn)	.	.
Cn1c(CC(O)(c2ccccc2)c2ccccc2)nc2ccccc21	.	.
COc1ccc(-c2ccc(/C=N\n3cnnc3)o2)c([N+](=O)[O-])c1	.	.
Cc1nc(=O)c(-c2ccccc2)c(C)n1-c1ccc(OCC(=O)O)cc1	.	.
CC(C)COc1ccc2c(c1)c1c3c(nccn32)CCC1	0.762	.
O=C1N/C(=N/N=C\c2ccccc2O)SC1Cc1cccc(C(F)(F)F)c1 (stereo not drawn)	.	.
COc1ccc(CCNC(=O)C(=O)NCCCOC(C)C)cc1	.	.
COc1cc(/C=C2/C(=O)ON=C2c2ccc(Cl)cc2)ccc1O	.	.
NC(=O)c1nn2c(c1Cl)NC(c1cccs1)CC2C(F)(F)F (stereo not drawn)	0.67	.
COc1ccccc1NC(=O)c1c(O)c2ccccc2[nH]c1=O	.	.
O=S(=O)(Nc1ccc(O)cc1)c1ccc(F)cc1	.	.
Cc1c(Cl)cccc1NC(=O)Cn1cnc([N+](=O)[O-])n1	.	.
CCCC(=O)NS(=O)(=O)c1ccc(NS(=O)(=O)c2ccc(C)cc2)cc1	.	.
COc1ccc(/C=C2/Sc3ccccc3C2=O)cc1	.	.
O=C(Nc1ccc(Cl)cc1)Nc1nnc(-c2cccs2)s1	0.686	.
Cc1ccc(CN2C(=O)CSC2c2cn(-c3ccccc3)nc2-c2ccccc2)cc1 (stereo not drawn)	.	.
CCC(C)c1ccc(OCCOc2ccc(C=C3C(=O)NC(=S)NC3=O)cc2)cc1 (stereo not drawn)	.	46
SMILES	Cy5 interf NS3h	HCV NS3h FP
COC(=O)c1cc(NC(=O)c2ccc(I)cc2)cc(C(=O)OC)c1	.	.
Cc1ccc(C=C2C(=O)N(C)C(=S)N(c3ccccc3)C2=O)s1	1.33	.
CC(C)CC(NC(=O)c1ccco1)C(=O)O (stereo not drawn)	.	.
COc1cccc(-n2c(O)c(C(c3ccccn3)c3c(O)n(-c4cccc(OC)c4)c(=O)[nH]c3=O)c(=O)[nH]c2=O)c1	.	.
O=[N+]([O-])c1ccc(-c2noc(-c3ccccc3Br)n2)cc1	0.76	.
O=C(Nc1ccc(Cl)cc1)C1CC(=O)N(c2ccccc2)C1 (stereo not drawn)	.	.
CC12c3ccccc3C(c3ccccc31)C1C(=O)NNC(=O)C12 (stereo not drawn)	0.66	.
O=C(N1CCSCC1)C(F)(F)C(F)(F)C(F)(F)C(F)(F)F	0.8	.
O=C(N/N=C\C=N/NC(=O)c1ccccc1Cl)c1ccccc1Cl	.	.
Cc1nn(-c2ccc(Cl)c(Cl)c2)c(C)c1-c1cccc([N+](=O)[O-])c1	0.692	.
O=C(O)CN(c1ccc(Br)cc1)S(=O)(=O)c1ccccc1	.	.
O=S(=O)(Nc1ccc(Br)cc1)c1ccc(Cl)cc1	0.786	.
O=C(/C=C/c1ccc(S(=O)(=O)Nc2ccccc2)cc1)C1C(=O)c2ccccc2C1=O	0.47	.
COc1ccc(N(CC(=O)N2CCCC2)S(=O)(=O)c2ccc(C)cc2)cc1OC	.	.
COc1ccc(N2C(=O)NC(=O)/C(=C/c3cccc(OCCOc4ccccc4)c3)C2=O)cc1	.	.
N/C(=N/OC(=O)c1cccc(Br)c1)c1ccncc1	.	.
COc1ccc2c(c1)OCC/C2=N/OC(=O)c1cc(OC)c(OC)c(OC)c1	1.2	.
CS(=O)(=O)N(CC(=O)Nc1cccc2ccccc12)c1cccc(Cl)c1	.	.
CCc1ccc(/C(=C2/OC(=O)c3ccccc32)[N+](=O)[O-])cc1	.	.
O=C1C2C3C=CC(C3)C2C(=O)N1/N=C\c1ccc(I)o1 (stereo not drawn)	.	.
Cc1ccc(C(=O)N/C(=C\c2cccc([N+](=O)[O-])c2)C(=O)N2CCOCC2)cc1	.	.
Cc1ccc(-c2cc(NC(=O)COc3ccccc3)n[nH]2)cc1	.	.
CCOc1ccc(S(=O)(=O)N(CC(=O)NC)c2ccc(C)cc2)cc1	1.24	.
CCCc1c(C)c2c(OCC(=O)O)cc(OCC(=O)O)cc2oc1=O	0.76	.
C=CCN1C(=O)/C(=C\c2ccc3c(c2)OCO3)C(=O)NC1=S	.	.
SMILES	Cy5 interf NS3h	HCV NS3h FP
Cc1ccc(N=C(NO)c2ccc(Cl)cc2Cl)cc1	0.681	.
CSc1ccccc1N1C(=O)C2CC(C)=C(C)CC2C1=O (stereo not drawn)	.	.
Clc1ccc(-c2ccc(/C=N/n3cnnc3)o2)c(Cl)c1	0.71	.
Cc1ccsc1/C=C1\SC(=S)N(C(C)C)C1=O	.	.
CN(C)c1ccc(C(=O)N2CCN(c3ccccc3)CC2)cc1	.	.
N#CC1=C(N)C(C#N)(C#N)C(c2ccc(Cl)cc2Cl)C2CCCC=C12 (stereo not drawn)	1.2	.
C/C(=N\O)C(O)C12CC3CC(CC(C3)C1)C2 (stereo not drawn)	.	.
O=C(NCC1CCCO1)c1cc2nc(-c3ccccc3)cc(-c3ccccc3)n2n1 (stereo not drawn)	0.62	.
COc1ccc(NC(=O)CSc2ncccn2)cc1	.	.
CC1=C(C(=O)OCCc2ccccc2)C(c2ccc(O)cc2)C2=C(CCCC2=O)N1 (stereo not drawn)	.	.
CC(Oc1ccc(Br)cc1)C(=O)N/N=C\c1ccccc1O (stereo not drawn)	.	.
Cc1cccc(/C(N)=N\OC(=O)c2ccc(Cl)cc2Cl)c1	.	.
Cn1cnc2cc(Nc3nnc(-c4ccccc4)c4ccccc34)ccc21	.	.
CCN(CC)C(=S)SCC(=O)Nc1cc(C)ccc1C	.	.
O=C(CN1CCN(C(c2ccccc2)c2ccccc2)CC1)Nc1ccc(F)cc1	.	.
COc1cccc(CN2CCN(S(C)(=O)=O)CC2)c1OC	0.645	.
COc1cc(N2C(=O)NC(=O)/C(=C\c3cc(Br)c(O)c(OC)c3)C2=O)c(OC)cc1Cl	.	.
COc1ccc(NC(=O)C(c2ccccc2)c2ccccc2)c([N+](=O)[O-])c1	.	.
CCOC(=O)C1(C)C=C(Nc2cccc([N+](=O)[O-])c2)C(=O)N1c1ccccc1 (stereo not drawn)	.	.
CNCCOc1cc(C)nc(-c2ccccc2)n1	.	.
CC(=O)c1ccc(N2CCN(S(=O)(=O)c3ccccc3)CC2)c(F)c1	0.79	.
CCN1C(=O)/C(=C\c2ccc(N(C)C)cc2)SC1=S	1.2	.
CCOc1ccc2nc(N(C)C)[nH]c2c1	.	.
